PubChem BioAssay (EPA / NIEHS)
“And” between values parts separate entries of the source, which are not always exact repeats. Identical values can stand only once. A structure can be active in one record and inactive in another. The source made the active and inactive calls. Rule for the calls: active = hit-call score of the fitted dose curve at least 0.9, where 1 is the maximum; inactive = score below 0.9.

Test: CCTE_Mundy_HCI_Cortical_Synap_Neur_Matur_NeuriteCount: CCTE's Synaptogenesis and Neurite Maturation Assay in rat cortical cells for Neurite Count, Mundy Lab (AID 2284222)
Protocol: CCTE_Mundy_HCI_Cortical_Synap&Neurite_Matur is a multiplexed, cell-based-readout assay that uses rat primary cortical cells with measurements taken at 288.33 hours after chemical dosing in a microplate: 96-well plate.CCTE_Mundy_HCI_Cortical_Synap_Neur_Matur_NeuriteCount is one of eight components of the CCTE_Mundy_HCI_Cortical_Synap&Neurite_Matur assay. It measures synaptogenesis and neurite maturation related to number of neurites using High Content Imaging of fluorescently labelled markers.[…] Using a type of morphology reporter, loss -of-signal activity can be used to understand developmental effects.
Cells are plated onto 96 well plates and allowed 2 hr for attachment to the substrate. At days in vitro (DIV) 5, Cytosine Arabinoside (AraC) is added to arrest glial cell growth. Chemicals are dosed and a media change is performed at DIV 7 of differentiation and is continued through DIV 12 when the experiment is terminated. Cells are fixed with […] and Hoechst Dye. Cells are stained using Millipore Mouse anti-MAP2MAB3418 (1:800) and Millipore Rabbit anti-Synaptophysinsc-1750 (1:250) primary antibodies and Alexa Fluor-488 goat anti-mouse and AlexaFluor-546 goat anti-rabbit secondary antibodies to label neuronal cell nuclei, synapses and neurites. A Cellomics ArrayScan VTi HCS Reader is used for automated image acquisition and analysis of neurite outgrowth.
With `O=[N+]([O-])c1cc(C(F)(F)F)c(Cl)c([N+](=O)[O-])c1Nc1ncc(C(F)(F)F)cc1Cl` the AC50 was 0.962 µM (active).
In the case of `CCOP(=S)(OCC)SCCSCC`, the outcome was “inactive”.
In the case of `COP(=O)(OC)C(O)C(Cl)(Cl)Cl` (stereo unspecified), the outcome was “inactive”.
In the case of `CCCSP(=O)(OCC)SCCC`, the outcome was “inactive”.
For `CON=C(C(=O)OC)c1ccccc1CON=C(C)c1cccc(C(F)(F)F)c1`, the AC50 was 1.24 µM (active).
In the case of `COP(=O)(OC)OC(Br)C(Cl)(Cl)Br` (stereo unspecified), the outcome was “inactive” and the AC50 was 50 µM (active).
For `CCOP(=S)(Oc1cnc(C(C)(C)C)nc1)OC(C)C` (stereo unspecified), the outcome was “inactive” and the AC50 was 18.6 µM (active).
In the case of `C[N+]1(C)CCCCC1`, the outcome was “inactive”.
With `CCCCSP(=O)(SCCCC)SCCCC` the AC50 was 16.1 µM (active) and the outcome was “inactive”.
For `CCOP(=O)(NC(C)C)Oc1ccc(SC)c(C)c1` (stereo unspecified), the outcome was “inactive”.
In the case of `CC(=NC#N)N(C)Cc1ccc(Cl)nc1`, the outcome was “inactive”.
With `CCOP(=O)(OCC)Oc1cc(C)nc(C(C)C)n1` the outcome was “inactive”.
In the case of `CCOP(=O)(SC(C)CC)N1CCSC1=O` (stereo unspecified), the outcome was “inactive”.
With `CN(C)[C@@H]1C(=O)C(C(N)=O)=C(O)[C@@]2(O)C(=O)C3=C(O)c4c(O)cccc4[C@@](C)(O)[C@H]3[C@H](O)[C@@H]12` the AC50 was 72.5 µM (active).
In the case of `CC[C@H](C)[C@H]1O[C@]2(C=C[C@@H]1C)C[C@@H]1C[C@@H](C/C=C(\C)[C@@H](O[C@H]3C[C@H](OC)[C@@H](O[C@H]4C[C@H](OC)[C@@H](NC)[C@H](C)O4)[C@H](C)O3)[C@@H](C)/C=C/C=C3\CO[C@@H]4[C@H](O)C(C)=C[C@@H](C(=O)O1)[C@]34O)O2`, the AC50 was 657 nM (active) and 1.79 µM (active).
With `CC1=NNC(=O)N(/N=C/c2cccnc2)C1` the outcome was “inactive”.
With `CCOP(=S)(OCC)OC(Cl)C(Cl)(Cl)Cl` (stereo unspecified) the AC50 was 12.8 µM (active) and the outcome was “inactive”.
In the case of `CCOP(=S)(OCC)Oc1ccc2c(C)c(Cl)c(=O)oc2c1`, the outcome was “inactive”.
For `CCCSP(=O)(OCC)Oc1ccc(Br)cc1Cl` (stereo unspecified), the outcome was “inactive”.
In the case of `CN1COCN(Cc2cnc(Cl)s2)C1=N[N+](=O)[O-]`, the outcome was “inactive”.
In the case of `CC(C)N(C(=O)SCC(Cl)=C(Cl)Cl)C(C)C`, the outcome was “inactive”.
For `CSC1=N[C@@](C)(c2ccccc2)C(=O)N1Nc1ccccc1`, the outcome was “inactive”.
For `CCOP(=S)(OCC)Oc1cc(C)nc(C(C)C)n1`, the outcome was “inactive”.
With `CCOP(=S)(OCC)Oc1ccc([N+](=O)[O-])cc1` the outcome was “inactive”.
In the case of `COP(=O)(NC(C)=O)SC` (stereo unspecified), the outcome was “inactive”.
For `CCOC(=O)CC(SP(=O)(OC)OC)C(=O)OCC` (stereo unspecified), the outcome was “inactive”.
With `S=C1NCCN1` the outcome was “inactive”.
